TRAIL sens C8: sensitizes caspase-8 expressing cells to TRAIL; NB7+C8 cells + TRAIL, ATPlite viability luminescence; inhibition (viability loss, TRAIL sensitization), % at 10 µM; 1% of 360,000 active;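 active means compounds causing at least 50% loss of cell viability in the single-dose screen, relative to plate controls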
TROY signal inh: TROY signaling inhibition | Q293 LMP1-TROYcd NF-kB luciferase reporter, 4 h | inhibition, % at 10 µM | 0.98% of 360,000 active;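 active means compounds whose plate-normalised and pattern-corrected inhibition of the luciferase reporter signal at the single screening dose is 50% or more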
Platelet DG rel: platelet dense granule release activity | human platelet-rich plasma, SFLLRN dense granule ATP release, luminescence | 0.22% of 300,000 active | inhibition, %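 (compounds screened at 7.5 µM in platelet-rich plasma)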;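 active means mean replicate score, as percent of positive control, at or above 50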
PPC-1+TRAIL kill: kills PPC-1 cancer cells in the presence of TRAIL; cell killing (% activity), % at 4 µM or 5 µM; PPC-1 cells + TRAIL, ATPLite viability luminescence; 0.41% of 220,000 active;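 active means cell killing above 50% in the first pass at 4 µM, then a duplicate retest at 5 µM averaging 50% or more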;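 further: plate controls were cells with TRAIL plus DMSO for no effect and medium-only wells lacking cells for full effect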
TWEAK Fn14 block: inhibitors of TWEAK-Fn14 interaction signaling; TWEAK-stimulated Fn14 reporter cells, luciferase luminescence, 8 h; inhibition, % at 10 µM; 2% of 360,000 active; AID 1159606; in the data active means inhibition above about 50%
HSP90 inh: inhibitors of HSP90 luciferase refolding in rabbit reticulocyte lysate. luciferase refolding luminescence, 3 h. inhibition, % at 5.6 µM. 0.91% of 290,000 active. AID 1789;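 active means inhibition above the screen-wide mean plus 3 SD, computed separately per campaign, cut at about 16% in these data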;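 further: 0% = DMSO wells and 100% = 60 µM geldanamycin wells; inhibitors lower the luminescence because luciferase stays unfolded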
HSP90 confirm: confirmation of HSP90 inhibitors; shares compounds with HSP90 inh; rabbit reticulocyte lysate, luciferase refolding luminescence, 3 h; inhibition, % at 5.9 µM; 64% of 2,300 active; in the data active means inhibition above about 18%;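 further: 0% = vehicle wells and 100% = reference inhibitor wells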
FLuc counter: counter-screen for HSP90 inhibitors: inhibitors of firefly luciferase; shares compounds with HSP90 inh; purified native firefly luciferase, luminescence; inhibition, % at 5.9 µM; 48% of 2,300 active;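 active means inhibition above the mean inhibition of all tested sample wells plus 3 SD, cut at about 10% in these data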;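 further: 0% = DMSO with luciferase and 100% = wells lacking luciferase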
Target sequence (P08659 whole entry, looked up): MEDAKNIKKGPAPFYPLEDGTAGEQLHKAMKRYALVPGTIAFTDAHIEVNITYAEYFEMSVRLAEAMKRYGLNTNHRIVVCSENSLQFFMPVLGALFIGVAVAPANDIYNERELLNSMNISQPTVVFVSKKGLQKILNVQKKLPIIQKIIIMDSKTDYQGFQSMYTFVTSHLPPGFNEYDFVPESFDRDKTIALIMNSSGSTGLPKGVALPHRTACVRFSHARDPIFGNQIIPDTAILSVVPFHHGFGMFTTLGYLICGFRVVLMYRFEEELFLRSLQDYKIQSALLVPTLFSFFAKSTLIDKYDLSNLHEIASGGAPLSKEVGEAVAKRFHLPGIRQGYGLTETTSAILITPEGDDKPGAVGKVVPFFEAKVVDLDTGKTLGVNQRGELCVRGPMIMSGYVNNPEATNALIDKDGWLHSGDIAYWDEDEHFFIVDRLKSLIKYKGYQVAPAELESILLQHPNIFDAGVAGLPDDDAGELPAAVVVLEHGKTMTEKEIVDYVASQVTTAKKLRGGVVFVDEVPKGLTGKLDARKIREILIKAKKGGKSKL
Active calls of the source: *; . = not tested or not shown. Shown are actives, neighbours in structure and some others; about 3.5% of the full set was active somewhere.

SMILES	TRAIL sens C8	TROY signal inh	Platelet DG rel	PPC-1+TRAIL kill	TWEAK Fn14 block	HSP90 inh	HSP90 confirm	FLuc counter
CCN(C(=O)CSc1nnc(C)n1-c1ccc(C)cc1)c1c(N)n(Cc2ccccc2)c(=O)[nH]c1=O	-11.9	3.8	.	.	-0.1	.	.	.
Nc1c(-c2ccccc2)cnn1-c1ccc(C(=O)O)cc1	4.7	-28.9	13.2	30.5	54.2*	24.6*	42.5*	3.8
CCCC(=O)NC(c1ccccc1)c1ccc2cccnc2c1O (stereo not drawn)	-23.7	12.3	-1.6	.	12.6	20.5*	18.4*	-2.8
Cc1cccc(/C=N/NC(=O)C(C)Nc2cccc3ccccc23)n1 (stereo not drawn)	-13.2	-3.3	7.1	35.6	12.8	3.5	.	.
CCc1nnc(NC(=O)c2n[nH]c(=O)c3ccccc23)s1	0.9	4.1	1.3	4.5	3.0	26.4*	-6.4	-8.9
Cc1ccc(Cn2ncc3c(N4CCN(C)CC4)ncnc32)cc1	14.2	-9.3	7.1	22.0	12.6	-3.7	.	.
CN(C)c1ccc(CNCCC(Cc2ccccc2)c2ccco2)cc1 (stereo not drawn)	0.7	8.3	-7.8	21.3	1.0	18.5*	5.0	-2.1
O=C(Oc1ccc2ccccc2c1Br)N1CCCCCC1	34.1	66.5*	4.4	33.3	64.5*	21.7*	42.9*	26.2*
CSCCC(C(=O)N(C)CC(=O)Nc1cccc(F)c1)N1C(=O)c2ccccc2C1=O (stereo not drawn)	-8.4	-1.7	.	.	6.5	.	.	.
COc1cc(CN2C[C@@H](CO)O[C@@H](n3cnc4c(NCc5ccco5)ncnc43)C2)cc(OC)c1OC	1.2	6.3	.	.	19.0	.	.	.
CC(C)c1ccc(/C=C/C(=O)NC(=S)NN2CCOCC2)cc1	-23.5	4.6	.	.	11.0	0.7	.	.
Cc1nc2ccc(NS(=O)(=O)c3ccc(F)c(C)c3)cc2[nH]1	29.4	20.0	-0.5	.	28.3	2.0	.	.
O=C(c1cc(-c2ccc3c(c2)OCO3)on1)N1CCCCC1	57.2*	47.5	8.4	.	78.5*	35.7*	58.4*	55.2*
CCOc1ccc(NC(=O)Nc2ccccc2C(N)=O)cc1	1.0	-83.9	48.4	-11.4	-41.0	31.9*	41.5*	37.7*
Cc1nn(-c2ccc(C(=O)O)cc2)c(N)c1-c1ccccc1	20.5	-25.9	2.8	18.8	32.8	20.9*	48.4*	-0.6
CC(C)c1ccccc1OCC(=O)NCC(c1cccs1)N1CCOCC1 (stereo not drawn)	-8.0	19.7	14.2	19.3	23.4	23.9*	0.0	-5.4
Cc1cc(F)ccc1C(O)c1ncc(-c2ccccc2C(F)(F)F)[nH]1 (stereo not drawn)	-4.3	-7.3	.	.	16.1	.	.	.
Cc1ccc(NCC(O)C(O)C(O)CO)c(N=Nc2ccccc2)c1C (stereo not drawn)	-3.8	-6.8	5.6	19.3	-1.2	23.9*	-16.7	-6.0
COc1ccc(OCc2cccc(C(=O)Nc3cc(C)on3)c2)cc1	12.1	-55.9	7.1	20.6	14.3	40.3*	65.4*	58.5*
Cn1c(-c2ccc(F)cc2)cnc1SCC(=O)N1CCCCC1	9.0	17.1	-2.2	10.2	60.1*	18.5*	27.5*	18.9*
COc1ccc2[nH]c(C(=O)Nc3cccc(C)n3)cc2c1	54.8*	-65.1	11.6	42.6	40.0	23.2*	29.8*	19.1*
O=C(CCc1nnc2ccc(NCc3ccco3)nn12)N1CCN(c2ccccc2)CC1	-10.3	-9.7	5.5	.	15.5	-1.4	.	.
O=[N+]([O-])c1ccccc1NC(=S)N/N=C/c1ccc(O)c(O)c1	-14.1	65.7*	3.9	26.1	66.4*	43.2*	1.7	-20.8
COCCN(Cc1nc(-c2ccc(-c3ccccc3)cc2)oc1C)C(C)C	18.1	-25.1	0.2	.	77.8*	85.3*	88.9*	20.6*
O=C(Nc1cccnc1Cl)c1cccc(S(=O)(=O)N2CCOCC2)c1	-14.2	-9.1	-1.7	.	-12.2	2.0	.	.
SMILES	TRAIL sens C8	TROY signal inh	Platelet DG rel	PPC-1+TRAIL kill	TWEAK Fn14 block	HSP90 inh	HSP90 confirm	FLuc counter
CSCCC(NC(=O)c1ccccc1)C(=O)NCCc1ccc2c(c1)OCCO2 (stereo not drawn)	7.5	6.2	.	.	0.0	.	.	.
COc1cc(-c2cc(C(=O)Nc3ccc(O)cc3)c3ccccc3n2)cc(OC)c1OC	-4.9	0.3	-4.8	12.2	-17.5	-5.1	.	.
Cc1cccc(NC(=O)COc2ccc(-c3nn(C)c(=O)c4ccccc34)cc2)c1	18.4	26.7	-13.1	.	7.6	-1.7	.	.
CN(C)CCN(Cc1cc2cc3c(cc2nc1Cl)OCO3)C(=O)c1ccco1	-2.3	4.3	-2.8	.	36.3	5.2	.	.
COc1ccc(/C=N/N2CCN(c3ccccc3OC)CC2)cc1OC	-4.5	-16.5	-4.6	11.1	-9.9	1.6	.	.
Cc1ccccc1C(=O)Nc1nnc(SCC(=O)NCc2ccco2)s1	58.8*	-13.0	-1.7	.	30.4	18.1*	27.4*	15.1*
CCOc1ccc(OCc2ccc(C(=O)NCc3ccncc3)o2)cc1	-8.9	-25.6	-18.3	3.0	-2.6	17.8*	19.4*	-3.9
CC(C)S(=O)(=O)C1=NSC2=NC(=O)/C(=C\c3ccc(-c4cccc(C(=O)O)c4)o3)C(=N)N21	-1.5	-33.4	.	31.1	-10.1	26.6*	-0.9	-10.5
CCCN(Cc1ccccc1)C(=S)Nc1ccc(SC(F)F)cc1	12.4	-9.1	0.8	14.1	0.0	4.6	.	.
Cc1[nH]c(-c2ccco2)nc1C(=O)O	-19.3	20.3	7.7	7.2	4.4	18.1*	-0.1	-2.7
COCc1cccc(-c2csc(C(C)(NC(C)=O)c3ccc(OC)cc3)n2)c1 (stereo not drawn)	-5.2	4.6	.	.	-16.2	.	.	.
CCc1nnc(N/N=C/c2c(C)[nH]c3ccccc23)n1N	-9.3	-10.8	-21.0	5.1	1.8	75.0*	-0.8	-3.4
Cc1oc(-c2ccc3c(c2)OCCO3)cc1C(=O)O	6.4	84.0*	22.3	6.2	106.2*	95.9*	100.8*	91.5*
CCC1(C)NC(=O)N(CC(=O)NCC(=O)Nc2c(C)cc(C)cc2C)C1=O (stereo not drawn)	-5.4	6.0	.	.	6.6	.	.	.
Cc1ccc(-c2cc(C(=O)N3CCOCC3)no2)cc1	69.2*	67.4*	-10.7	.	85.6*	62.0*	68.4*	56.7*
C/C(=N\Nc1nc(C(=O)O)cs1)c1ccccc1	.	.	-6.0	2.4	.	29.0*	-4.7	-7.2
CCOc1ccc(Nc2ncnc3c2cnn3Cc2ccccc2)cc1	1.8	13.9	-1.2	16.9	-0.4	23.1*	5.1	-2.8
COc1ccc(/C=N/Nc2nc(C(=O)O)cs2)cc1	-2.6	-30.8	6.3	.	23.2	66.3*	90.4*	74.3*
N#C/C(=C\c1cccs1)C(=O)NCc1ccccc1	-1.7	-42.4	-10.7	2.5	-10.7	-1.6	.	.
